# Sampled rows, rich in hits. Any-hit rate of the full collection: about 1.4%.
# BCLXL inh – inhibitors of human Bcl-xL, primary screen, biochemical, fluorescence polarization, HTS; Bcl-2-like protein 1 (Homo sapiens), Q07817; GST-Bcl-xL / FITC-Bim BH3 peptide fluorescence polarization; inhibition, % at 10.9 µM; 0.7% of 320,000 active;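 active means inhibition above the mean of all tested compounds plus 3 SD, cutoff set per campaign, cut at about 30% in these data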;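 further: 0% = DMSO wells and 100% = unlabeled Bim-BH3 peptide competitor; inhibitors lower millipolarization by displacing the labeled peptide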
# EBV gp42 inh – Epstein-Barr virus gp42 inhibitors, primary screen, biochemical, uHTS, fluorescence polarization; Glycoprotein 42 (Epstein-Barr virus (strain AG876)), Q1HVG2; Fluorescence polarization binding assay, mP read-out; inhibition, % (tested at 21.74 µM); 0.42% of 220,000 active; AID 1085, 2008; in the data active means inhibition above about 50%
# Target sequence (Q1HVG2 whole entry, looked up): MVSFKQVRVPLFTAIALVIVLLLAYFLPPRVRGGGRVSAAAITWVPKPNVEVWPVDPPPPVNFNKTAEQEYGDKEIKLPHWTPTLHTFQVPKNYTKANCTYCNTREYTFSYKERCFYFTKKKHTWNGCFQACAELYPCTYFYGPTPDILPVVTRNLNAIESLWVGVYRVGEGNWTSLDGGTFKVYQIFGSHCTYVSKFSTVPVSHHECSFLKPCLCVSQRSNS
# E coli Lon inh – inhibitors of E. coli Lon protease, primary screen, biochemical, fluorescence polarization; P0A9M0; purified E. coli Lon protease; inhibition, % at 7.94 µM; 0.42% of 360,000 active; in the data active means inhibition above about 13%, passing the limit was not always enough;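 further: 0% = enzyme with probe and DMSO and 100% = no enzyme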
# MEX-5 binding – MEX-5 zinc finger RNA-binding disruptors – biochemical, C. elegans, fluorescence polarization, MLPCN library, primary screen; MEX-5/FITC-TCR2 RNA binding; active compounds read low; activity score (negative = inhibition of binding), % at 10 µM; 0.38% of 300,000 active; AID 1832, 2009;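 active means inhibition past about -25% in most replicates, and total fluorescence under double the plate's negative control median, limit read from the data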;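 further: 0% = DMSO and -100% = 5 µM competing unlabeled TCR2 RNA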
# MCL1 BIM primary – inhibitors of MCL1 binding to BIM-BH3, primary screen, biochemical, fluorescence polarization. Induced myeloid leukemia cell differentiation protein Mcl-1 (Homo sapiens), Q07820. GST-MCL1 / FITC-Bim-BH3 fluorescence polarization. inhibition, % at 10.9 µM. 0.68% of 320,000 active. AID 2057, 2009;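 active means inhibition above the mean inhibition of all tested compounds plus 3 SD, set per campaign, cut at about 40% in these data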;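 further: 0% = DMSO wells and 100% = unlabeled Bim-BH3 peptide control; higher means more loss of mP so more displacement of Bim peptide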
# Target sequence (Q07820 whole entry, looked up): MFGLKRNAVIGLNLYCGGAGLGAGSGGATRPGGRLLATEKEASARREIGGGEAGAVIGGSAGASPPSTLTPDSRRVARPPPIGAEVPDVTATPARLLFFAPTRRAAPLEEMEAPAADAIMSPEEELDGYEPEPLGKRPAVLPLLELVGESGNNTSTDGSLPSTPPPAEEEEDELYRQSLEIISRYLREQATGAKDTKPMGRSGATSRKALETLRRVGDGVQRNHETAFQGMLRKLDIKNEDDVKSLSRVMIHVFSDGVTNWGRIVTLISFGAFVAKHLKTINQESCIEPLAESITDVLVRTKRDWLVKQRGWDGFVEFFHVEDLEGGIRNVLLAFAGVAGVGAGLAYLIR
# GLD-1 RNA inh – GLD-1/TGE RNA complex disruptors, primary screen, biochemical, fluorescence polarization; Female germline-specific tumor suppressor gld-1 (Caenorhabditis elegans), Q17339; 0.44% of 320,000 active; purified GLD-1 + fluorescein TGE RNA; inhibition, % at 5.96 µM;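 active means percent inhibition above a per-plate cutoff, the plate mean of test compounds plus 3 SD, cut at about 30% in these data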;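 further: 0% = DMSO wells with GLD-1 and probe and 100% = wells lacking GLD-1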
# Bcl-xL conf – Bcl-xL inhibitors blocking Bim BH3 binding, confirmation, counter-screen for MCL1 inhibitor project, biochemical, fluorescence polarization; shares compounds with MCL1 BIM primary; 54% of 1,700 active; inhibition, % at 10.9 µM; GST-Bcl-xL / FITC-Bim BH3 peptide FP binding;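 active means inhibition above a cutoff equal to the mean inhibition of all tested compounds plus 3 SD, cut at about 30% in these data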;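 further: 0% = DMSO wells and 100% = unlabeled Bim BH3 control peptide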
# MCL1 inh confirm – inhibitors of MCL1 binding to BIM-BH3, confirmation, biochemical, fluorescence polarization, triplicate; shares compounds with MCL1 BIM primary; GST-MCL1 / FITC-Bim-BH3 fluorescence polarization; inhibition, % at 10.9 µM; 61% of 1,700 active; AID 2168, 2009;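 active means inhibition above the average of all tested compounds plus 3 SD, cut at about 40% in these data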;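 further: 0% = DMSO wells and 100% = unlabeled Bim-BH3 control peptide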
# GLD-1 TGE cf – GLD-1/TGE RNA binding inhibitors, retest, confirmation, biochemical, fluorescence polarization, triplicate | shares compounds with GLD-1 RNA inh | GLD-1/FL-TGE RNA fluorescence polarization | inhibition, % at 5.96 µM | 10% of 550 active | AID 2459, 2010;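 active means average inhibition across triplicates above the hit cutoff set in the primary screen, cut at about 32% in these data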;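 further: 0% = GLD-1 with RNA probe and DMSO and 100% = wells lacking GLD-1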
# eLon confirm – E. coli Lon protease inhibitor retest, confirmation, biochemical, fluorescence polarization. shares compounds with E coli Lon inh. 31% of 1,400 active. purified E. coli Lon. inhibition, % at 7.94 µM; in the data active means inhibition above about 16%;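 further: 0% = enzyme with probe and DMSO and 100% = no enzyme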
# * marks the source's active call; other numbers are inactive results; ? = inconclusive; nt = not tested or not shown; + = active, no number.
SMILES,BCLXL inh,EBV gp42 inh,E coli Lon inh,MEX-5 binding,MCL1 BIM primary,GLD-1 RNA inh,Bcl-xL conf,MCL1 inh confirm,eLon confirm,others
Cc1ccc(C)[n+](CC(=O)c2ccc(-c3ccccc3)cc2)c1,6,-13,0,0,-6,-4,nt,nt,nt,
Cc1ccc2nc3c(cc(C(=O)NCC4CCCO4)c(=N)n3C3CCCC3)c(=O)n2c1 (stereo not given),4,nt,-2,?,3,8,nt,nt,nt,
Cc1nc2ccccc2n2c(O)c(CC(=O)O)cc12,+,129*,148*,?,+,137*,190*,+,119*,
CCCCN1C(=O)C(O)=C(C(C)=O)C1c1ccccc1[N+](=O)[O-] (stereo not given),5,-5,-8,0,-7,8,nt,nt,nt,
COc1ccc(N=Nc2nc3cc(Br)c(Br)cc3n2C)c(OC)c1,+,118*,163*,nt,+,198*,176*,+,128*,
COc1ccc(C2C=C(c3ccc(Br)cc3)Nc3nc(N4C(=O)CCC4=O)nn32)cc1 (stereo not given),123*,68*,25*,-28*,135*,102*,84*,100*,-9,
O=C(O)CCNc1cc(N2CCN(C(=O)c3ccco3)CC2)c2noc3c2c1C(=O)c1ccccc1-3,78*,nt,25,?,93*,37*,59*,-111,nt,GLD-1 TGE cf=-216
COc1cc(C2C(C#N)=C(N)OC3=C2C(=O)CC(C)(C)C3)c([N+](=O)[O-])cc1OC (stereo not given),+,86*,34*,-54*,+,154*,64*,82*,19*,
CC(C)c1[nH]nc2c1C1(CCN(Cc3ccccc3)CC1)C(C#N)=C(N)O2,104*,-4,30*,-1,114*,57*,0,-12,-9,
COc1cc(CCC(=O)Nc2ccc(S(=O)(=O)NC3=NCCCCC3)cc2)cc(OC)c1OC,-7,-17,7,1,-12,-1,nt,nt,nt,
Oc1ccc(CCC2CCCCN2Cc2nc(C3CC3)no2)cc1 (stereo not given),7,-8,-5,2,2,10,nt,nt,nt,
O=C(OC(C(=O)Nc1ccc(Cl)c(C(F)(F)F)c1)c1ccccc1)C1=COCCO1 (stereo not given),3,-14,0,-1,5,45*,nt,nt,nt,GLD-1 TGE cf=5
CN(C)Cc1c(O)ccc2c(=O)c(-c3ccc(Cl)cc3)coc12,7,nt,-2,-2,3,3,nt,nt,nt,
Cc1cccc(C)c1NC(=O)/C(C#N)=C/c1ccsc1,-1,-1,-23,-1,-3,3,nt,nt,nt,
O=[N+]([O-])c1ccccc1/C=N\Nc1nccs1,10,nt,-8,-4,6,-1,nt,nt,nt,
N#Cc1c(N)sc(=S)c2c1CCCCC2,87*,49,20*,-26*,113*,56*,62*,76*,-49,GLD-1 TGE cf=24
OCC[C@@H]1C[C@@H](O)[C@H](O)[C@]2(OCCc3ccccc32)O1,7,nt,8,0,0,-2,nt,nt,nt,
COc1ccccc1C1C=C(c2ccccc2)Nc2nnnn21 (stereo not given),0,-7,-12,2,2,4,nt,nt,nt,
CCOc1ccc(/C=N/n2c(-c3ccccc3)n[nH]c2=S)cc1,-29,nt,-6,-1,-13,3,nt,nt,nt,
Cc1[nH]c(C)c(S(=O)(=O)N2CCN(c3ccc(Cl)cc3)CC2)c1C(=O)N1CCCC1,8,nt,11,2,5,0,nt,nt,nt,
O=S(=O)(Oc1ccc(Cl)cc1)c1cccc2cccnc12,2,-3,1,nt,-3,0,nt,nt,nt,
COc1cccc(CN2CCNC(=O)C2CC(=O)NCc2cn3ccc(C)cc3n2)c1OC (stereo not given),7,-2,1,2,6,4,nt,nt,nt,
CC(C)(C)c1ccc(CC(=O)N2CCC2(C)C(=O)Nc2cnc3ccccc3c2)cc1 (stereo not given),nt,nt,1,nt,nt,nt,nt,nt,nt,
O=C(CCCN1C(=O)/C(=C/c2ccco2)SC1=S)Nc1ccccc1C(=O)O,40*,-12,-8,-17,83*,-1,39*,73*,nt,
O=C1C=C(NNC(=O)c2ccncc2)CC(c2ccccc2)C1 (stereo not given),75*,2,68*,-18,72*,126*,26,39,-59,
SMILES,BCLXL inh,EBV gp42 inh,E coli Lon inh,MEX-5 binding,MCL1 BIM primary,GLD-1 RNA inh,Bcl-xL conf,MCL1 inh confirm,eLon confirm,others
CC1(C)c2ccccc2N2CC(=O)N(CC(N)=O)C21C (stereo not given),97*,2,125*,8,106*,85*,75*,103*,89*,
O=C(NCC1CCCO1)c1ccc2[nH]c3c(c2c1)CCCC3 (stereo not given),nt,nt,-2,nt,nt,nt,nt,nt,nt,
COc1ccc2[nH]c(C)c(CCN(Cc3cccs3)C(=S)Nc3ccccc3)c2c1,79*,9,68*,-2,88*,46*,38*,59*,22*,GLD-1 TGE cf=11
CC(=O)Nc1ccc(S(=O)(=O)Nc2nc3ccccc3nc2Sc2nncn2C)cc1,78*,44,19*,-18,78*,37*,41*,47*,14,
Cc1ccc(CNC(=O)c2ccc(Br)o2)cc1,1,-33,-1,0,4,-4,nt,nt,nt,
N#CC1=C(N)C2=CCCC[C@H]2[C@H](c2cccc(F)c2)C1(C#N)C#N,44*,29,3,-14,45*,37*,24,25,nt,GLD-1 TGE cf=1
Cc1ccc(C)c(-n2c3nc(=O)[nH]c(=O)c-3cc3cc([N+](=O)[O-])ccc32)c1,76*,59*,60*,nt,87*,59*,51*,74*,3,GLD-1 TGE cf=27
CCOc1ccc(C2C=C(c3ccc(C)cc3)Nc3nnnn32)cc1 (stereo not given),59*,-15,24*,1,50*,33*,39*,57*,-2,
Cc1cc(O)c(C=Nc2ccc(Cl)cn2)c(=O)o1,4,-2,-12,0,4,5,nt,nt,nt,
